Compound activity: PubChem, National Center for Advancing Translational Sciences (NCATS)
ALOX12 inh: Primary qHTS assay for inhibitors of human arachidonate 12S-lipoxygenase (ALOX12): Round 2; AID 1671190, 2021; 580,000 compounds, 1.1% hits; Potency, µM (doses to about 108 µM), actives largely listed as inhibitors; purified 12hLO, xylenol orange hydroperoxide absorbance
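Purified human 12hLO at 150 nM in 25 mM Hepes, 0.01% Triton X-100, pH 7.0, preincubated 15 min at room temperature with compound. Reaction started with 40 uM arachidonic acid, 30 min at room temperature. Hydroperoxide measured by Fe-xylenol orange, 573/405 nm absorbance ratio.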
Sfp PPTase inh: qHTS Assay for Inhibitors of Bacillus subtilis Sfp phosphopantetheinyl transferase (PPTase). Potency, µM, most hits filed as inhibitors. Biochemical Sfp PPTase activity, qHTS. 4'-phosphopantetheinyl transferase ffp (Bacillus subtilis), Q9F4F7. 310,000 compounds, 3.5% hits;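 further: the enzyme is Sfp with the accession as filed and its product quenches rhodamine fluorescence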
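Fluorescence-quenching assay: 15 nM Sfp-PPTase preincubated 15 min at room temperature with compound, then 5 uM rhodamine-CoA and 12.5 uM BHQ-2-labelled YbbR peptide added. Fluorescence (ex 525/em 598 nm) read at start and after 30 min; difference gives rate.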
G9a block: qHTS Assay for Inhibitors of Histone Lysine Methyltransferase G9a | Histone-lysine N-methyltransferase EHMT2 (Homo sapiens), Q96KQ7 | G9a H3K9 monomethylation, AlphaScreen, 2 h | Potency, µM (titrated, usually from 102 µM), actives largely listed as inhibitors | 350,000 compounds, 8.8% hits | AID 504332, 2011; further: nearly all actives have a fitted effect of over 75% in size
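Methyltransferase reactions run at room temperature for 2 h (20 nM enzyme, 500 nM biotin-H3K9 peptide, 20 uM SAM) after a 15 min compound preincubation; product detected by AlphaScreen beads and anti-H3K9me1 antibody.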
VDR inhibitor: Inhibitors of the vitamin D receptor (VDR): qHTS. Vitamin D3 receptor (Homo sapiens), P11473. VDR-SRC2-3 peptide fluorescence polarization, 2 h. Potency, µM, hits mostly inhibitors. 400,000 compounds, 0.93% hits. AID 504847, 2011
Target sequence (P11473 whole entry, looked up): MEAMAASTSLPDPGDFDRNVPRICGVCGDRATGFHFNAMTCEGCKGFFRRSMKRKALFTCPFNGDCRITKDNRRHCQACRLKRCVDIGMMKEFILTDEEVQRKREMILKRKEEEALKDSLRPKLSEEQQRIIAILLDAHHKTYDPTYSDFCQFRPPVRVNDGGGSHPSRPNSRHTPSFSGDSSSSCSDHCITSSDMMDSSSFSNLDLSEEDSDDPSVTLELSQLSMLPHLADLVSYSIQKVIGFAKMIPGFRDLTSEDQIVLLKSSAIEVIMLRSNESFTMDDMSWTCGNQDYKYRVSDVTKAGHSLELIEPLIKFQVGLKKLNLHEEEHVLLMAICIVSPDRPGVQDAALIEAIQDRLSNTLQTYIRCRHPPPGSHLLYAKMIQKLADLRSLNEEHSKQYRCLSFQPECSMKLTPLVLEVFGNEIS
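Reagent solutions, kept cold and dark, are dispensed first; compounds are then pinned in at 23 nl, plates briefly spun, and incubated 2 h at ambient temperature. Inhibition of VDR–SRC2-3 peptide binding is read by fluorescence polarization.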
Glioma ERSR ind: qHTS for Inducers of the Endoplasmic Reticulum Stress Response (ERSR) in Human Glioma: qHTS. U87-MG GRP78 promoter luciferase reporter, 16 h. Potency, µM, hits mostly activators. 420,000 compounds, 0.02% hits; further: series mostly up to about 76 µM; nearly all actives have a fitted effect of over 35% in size
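ERSR induction read as luciferase luminescence (Bright-Glo, 10 min at room temperature) in stably transfected human U87-MG glioma cells exposed to compounds for 16 h, using GRP78 as sensor.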
Hits are given with their value; [ ] = dose if it differs, or a comment. This excerpt belongs to a sample that is enriched for hits. The call rests on the fitted dose curve; in most records, active means well fitted curve in the direction sought with a large enough effect; inconclusive means small, poorly fitted or top-dose-only effect, or another doubt; inactive means no such curve, though single readings can be large; an effect the other way counts as inactive or inconclusive.

Results for CCOCCCNC(=O)c1cc2cc(S(=O)(=O)N(C)C)ccc2n1C ?
ALOX12 inh: inactive

How did CC(=O)Nc1sc(N/N=C\c2ccco2)nc1-c1cccs1 do in these assays?
ALOX12 inh: inconclusive; Sfp PPTase inh: 18µM; G9a block: 5.6µM; VDR inhibitor: inconclusive; Glioma ERSR ind: inactive

How did Cc1cc(C)nc(CC#N)n1 do in these assays?
ALOX12 inh: inactive

How did COCCN(CCOC)Cc1cccc2ccccc12 do in these assays?
ALOX12 inh: inactive

Results for CCCCC(=O)Nc1cc2nn(-c3ccc(OCC)cc3)nc2cc1C ?
ALOX12 inh: inactive; G9a block: inactive; VDR inhibitor: inactive; Glioma ERSR ind: inactive

What do the screens show for `CCN(CC)c1ccc(NS(=O)(=O)c2ccc3c(c2)CCCC3)cc1C(=O)O`?
ALOX12 inh: 7.9µM

What do the screens show for `CCCCOCCCNC(=O)CCC(=O)O`?
ALOX12 inh: inactive

How did CCOC(=O)N1CCN(Cc2nc3cc(NC(=O)COc4ccccc4C)ccc3n2C)CC1 do in these assays?
ALOX12 inh: inactive

How did O=C(O)c1ccc2c(c1)C(=O)N([C@H](Cc1ccc(O)c(O)c1)C(=O)O)C2=O do in these assays?
Sfp PPTase inh: 79.4µM; G9a block: 2µM

Results for NC(=O)c1c(NC(=O)CN2C(=O)CCC2=O)sc2c1CCCCC2 ?
ALOX12 inh: inactive; Sfp PPTase inh: inconclusive; G9a block: 15.8µM; VDR inhibitor: inactive; Glioma ERSR ind: inactive

What do the screens show for `COc1ccc(OCc2n(CC(=O)OC3CC(C)CCC3C(C)C)c3ccccc3[n+]2C)cc1` (stereo not given)?
ALOX12 inh: inactive; Sfp PPTase inh: 35.5µM; G9a block: inconclusive; VDR inhibitor: inactive; Glioma ERSR ind: inactive

What do the screens show for `O=C(O)C1Nc2c(Cl)cc(Cl)c(Cl)c2C2C=CCC12` (stereo not given)?
ALOX12 inh: 3.16µM; VDR inhibitor: inconclusive; Glioma ERSR ind: inactive

What do the screens show for `Clc1ccc(C2Nc3cccc4cccc(c34)N2)cc1Cl`?
ALOX12 inh: inactive; Sfp PPTase inh: inactive; VDR inhibitor: inactive; Glioma ERSR ind: inactive

How did C/C(=C\C(=O)NCc1ccccn1)CCc1ccccc1 do in these assays?
ALOX12 inh: inactive

How did CCOC(=O)N1CCC(NC(=S)Nc2ccc3nc(N4CCN(CC)CC4)cc(C)c3c2)CC1 do in these assays?
ALOX12 inh: inactive; Sfp PPTase inh: inactive; G9a block: 25µM; VDR inhibitor: inactive; Glioma ERSR ind: inactive

What do the screens show for `CCCc1cc(C(=O)Nc2sc3c(c2C#N)CCC3)no1`?
ALOX12 inh: inactive; Sfp PPTase inh: 50µM; G9a block: 40µM; VDR inhibitor: 71µM; Glioma ERSR ind: inactive

How did O=C1OCCN1S(=O)(=O)Nc1ccccc1 do in these assays?
ALOX12 inh: inconclusive; Sfp PPTase inh: inactive; G9a block: 45µM; VDR inhibitor: inactive; Glioma ERSR ind: inactive

How did CCN(CC)S(=O)(=O)c1ccc(N2CCCC2)c(NS(=O)(=O)c2ccc([N+](=O)[O-])cc2)c1 do in these assays?
ALOX12 inh: inactive; Sfp PPTase inh: inactive; G9a block: 10µM; VDR inhibitor: inactive; Glioma ERSR ind: inactive

Results for Cc1ccc(S(=O)(=O)NNc2nnc(C)c(=O)[nH]2)cc1 ?
ALOX12 inh: inactive; Sfp PPTase inh: 5.6µM; G9a block: 2µM; VDR inhibitor: inconclusive; Glioma ERSR ind: inactive

How did CCOCCN1CCN(c2c(CC)c(C)nc3cc(-c4cc(OC)cc(OC)c4)nn23)CC1 do in these assays?
ALOX12 inh: inactive; Sfp PPTase inh: inactive; G9a block: inactive; VDR inhibitor: inactive; Glioma ERSR ind: inactive
